From PubChem
SMARCA2 act: increases SMARCA2 function in MMTV reporter cells | activation, % at 9.1 µM | MG213 cells, MMTV-luciferase reporter, dexamethasone, overnight | actives 1% (n = 370,000); in the data active = activation above about 7.8%;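 also: 0% = vehicle wells and 100% = reference activator wells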
MsrA inh: bovine MsrA inhibition; purified bovine MsrA, absorbance read-out; inhibition, % at 15.5 µM; actives 0.75% (n = 360,000); AID 651718; in the data active = inhibition above about 4.5%;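 also: 0% = vehicle wells with enzyme and 100% = reference inhibitor wells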
bovine MsrA act: bovine methionine sulfoxide reductase A activation; actives 0.3% (n = 360,000); AID 602163; activation, % at 10.6 µM; purified bovine MsrA, absorbance read-out; in the data active = activation above about 7.5%;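 also: 0% = vehicle and 100% = reference activator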
ABCB6 inh 2: human ABCB6 transporter inhibition; actives 0.19% (n = 360,000); K562-ABCB6 porphyrin accumulation, flow cytometry, 1 h; hits give low values; Q9NP58; fluorescence ratio to DMSO, % at 10 µM;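 active = fluorescence ratio to DMSO below 75%, the collection mean minus 3 SD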;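 also: signal is porphyrin accumulated inside mitochondria; 100% equals median channel fluorescence of DMSO control wells; lower ratio means ABCB6 inhibition with less porphyrin fluorescence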
SMARCA2 conf: confirmation of SMARCA2 (BRM) function activators; shares compounds with SMARCA2 act; MG213 cells, MMTV-luciferase with dexamethasone, luminescence, overnight; MG213 cells expressing E1A, Rb sequestered; DMSO wells 0%, reference activator 100%; activation, % at 9.1 µM; actives 30% (n = 3,500);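 active = activation above its plate's cutoff, the mean activation of tested wells plus 3 SD, cut at about 7.9% in these data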
GAL4-VP16 Luc: activates GAL4-VP16 luciferase, flagging SMARCA2 activator hits. actives 41% (n = 3,500). activation, % at 9.1 µM. shares compounds with SMARCA2 act. HEK293 GAL4-VP16 pG5luc reporter, luciferase luminescence; scaled: DMSO wells 0%, SAHA wells 100%;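 active = activation above the solvent-only control well mean plus 3 SD, averaged across control plates, cut at about 5.2% in these data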
An asterisk follows results filed as active; . = no result shown. Compounds with a hit are over-represented: about 2.1% of the library has one in this group of screens.

SMILES	SMARCA2 act	MsrA inh	bovine MsrA act	ABCB6 inh 2	SMARCA2 conf	GAL4-VP16 Luc
COC(=O)c1cc(C(=O)Nc2nnc(CC(C)C)s2)cc([N+](=O)[O-])c1	12*	0	-5	103	3	3
C/C(=C\c1cccc(Br)c1)C(=O)c1c(C)cc(C)[nH]c1=O	-2	1	-2	101	.	.
COc1ccc(-n2c(COc3ccc(C)cc3)nnc2SCC(=O)Nc2ccc(S(=O)(=O)Nc3cc(C)nc(C)n3)cc2)cc1	-3	.	.	.	.	.
O=C(CNC(=O)c1cccs1)c1ccc(Cl)cc1	8.8*	-1	-3	102	10*	12*
COc1ccc(OC[C@@H](O)CN2CCC(C(O)(c3ccccc3)c3ccccc3)CC2)cc1	-6	.	.	.	.	.
Cc1ccc(-c2nc(C3CCCN(S(=O)(=O)c4ccc(Cl)s4)C3)no2)cc1 (stereo not drawn)	-3	.	.	.	.	.
C=CC(=O)NC1CCCCN(CC)C1=O (stereo not drawn)	0	.	.	.	.	.
CCN(CC)CCNC(=O)c1ccc(NCN2C(=O)NC(c3ccccc3)(c3ccccc3)C2=O)cc1	8.0*	1	.	.	3	2
Cc1ccc(S(=O)(=O)Nc2ccc(-c3nnc(SCc4ccccc4Cl)o3)cc2)cc1	4	0	-2	95	.	.
COc1ccccc1N(Cc1cc(=O)[nH]c2ccccc12)C(=O)c1ccccc1	9.8*	1	-3	93	-2	0
O=C(OCc1cn(Cc2cc(F)cc(F)c2)nn1)N1CCOCC1	-6	.	.	.	.	.
COc1ccc(/C=N/N2CCN(C)CC2)cc1OC	-1	1	-11	101	.	.
COc1cc(/C=N/NC(=O)c2cccs2)ccc1O	-1	1	-9	96	.	.
Cc1cccc(CN2C(=O)/C(=C\c3ccc(C(=O)NCCCN4CCN(C)CC4)cc3)Oc3ccccc32)c1	8.5*	1	1	96	12*	-1
CC(=O)c1cnc2cc(-c3ccccc3)nn2c1C	2	0	-3	100	.	.
C/C(=N\NC(=O)c1ccc(Cl)cc1)c1cccs1	8.4*	1	-1	103	20*	14*
O=C(c1ccccc1Br)N1CCN(c2ccccc2)CC1	-2	0	-3	97	.	.
CC(Cc1ccccc1)NC(=O)/C=C/c1ccc([N+](=O)[O-])cc1 (stereo not drawn)	-3	1	-11	105	.	.
Cc1ccc(C2CCC3(CCC(=O)N3CCOC(=O)Nc3ccc(F)cc3)CC2)cc1 (stereo not drawn)	-5	.	.	.	.	.
COC(=O)[C@]12C[C@H](CC(=O)N3CCOCC3)C(=O)N(Cc3cccc4ccccc34)C1=C[C@H](C(C)C)O[C@@H]2C1CC1	-7	.	.	.	.	.
O=C(CCCc1ccccc1)Nc1cccc(C(=O)O)c1	8.2*	-1	-4	91	9.1*	14*
CC1=C(C(=O)N2CCOCC2)CC(CC(=O)NCc2cccc3ccccc23)C(=O)N1Cc1ccc(C(C)(C)C)cc1 (stereo not drawn)	-5	-1	-1	90	.	.
COC(=O)[C@]12C[C@H](CC(=O)NCCc3ccccc3OC)C(=O)N(Cc3cccc4ccccc34)C1=C[C@H](C1CCCC1)O[C@@H]2C	-3	.	.	.	.	.
COc1ccc(OC(=O)Nc2ccccc2)cc1	3	0	-3	99	.	.
C[C@@H](N)P(=O)(O)C[C@H](Cc1ccccc1)C(=O)O	2	.	.	.	.	.
SMILES	SMARCA2 act	MsrA inh	bovine MsrA act	ABCB6 inh 2	SMARCA2 conf	GAL4-VP16 Luc
C=C(C)CN(CC)C(=O)CCc1nnc(CCCc2ccccc2)o1	2	1	0	100	.	.
Cc1cc(=O)[nH]c(N/N=C/c2c(C)nn(-c3ccccc3)c2Cl)n1	-3	2	-4	94	.	.
C=CCN(CC=C)C(=S)NC(=O)c1ccc(-c2ccccc2)cc1	8.0*	-1	-2	96	-6	1
c1ccc(Cn2c(SCC3CCC3)nnc2-c2cccnc2)cc1	1	.	.	.	.	.
COc1cc(OC)cc(N2CCN(S(=O)(=O)c3ccc(-n4cnnn4)cc3)CC2)c1	9.6*	1	-1	105	1	2
CCn1c(SCc2nc3ccccc3s2)nc2cc(S(=O)(=O)N3CCOCC3)ccc21	10*	0	-2	108	3	4
COC(=O)[C@]12C[C@H](CC(=O)NCCCN3CCCC3=O)C(=O)N(Cc3ccc(Cl)cc3Cl)C1=C[C@H](C(C)(C)C)O[C@@H]2C	1	.	.	.	.	.
CCOC(=O)C1CCCN(C(=O)c2ccc(OC)cc2OC)CC1 (stereo not drawn)	10*	0	0	100	1	0
CCOC(=O)c1c(C)[nH]c(C(=O)COC(=O)c2ccco2)c1C	10*	0	-2	102	7	0
CCc1ccc(NC(=O)CCCn2nc(CC)n3c(cc4occc43)c2=O)cc1	9.6*	0	-1	106	3	0
N/C(=N\OC(=O)c1cccc2ccccc12)c1ccccn1	11*	-1	-10	90	11*	10*
CN(C)CCNC(=S)Nc1ccc(-c2nc3ccccc3[nH]2)cc1	8.3*	1	-3	101	16*	5.9*
Clc1cccc(-c2ccc(/C=N/n3cnnc3)o2)c1Cl	0	3	-1	104	.	.
O=C(Nc1c(C(=O)Nc2ccccc2)cnn1-c1ccccc1)c1ccco1	9.8*	-1	-3	90	1	0
CCc1ccc(-n2c(=O)c3ccccc3n(CC(=O)NCc3ccco3)c2=O)cc1	8.6*	-1	-9	99	-4	-1
CSc1nc(NCCCN(C)C)c2c3c(sc2n1)CN(C)CC3	5	0	.	.	.	.
COC1=C[C@H](C(=O)NCc2ccccc2)[C@H](C)[C@@H](c2ccccc2)CC1=O	0	.	.	.	.	.
COc1ccc(/C=N/NC(=O)CN(C2=NS(=O)(=O)c3ccccc32)c2ccccc2)cc1OC	8.1*	1	-3	102	6	1
COc1ccc(-c2nc3ccccn3c2C=O)cc1	8.7*	2	-2	100	8	9.0*
COc1ccc(C(=O)/C=C/c2ccccc2)c(O)c1	8.2*	1	-3	98	4	2
COc1ccccc1N1CCN(C(=O)C2CCN(S(=O)(=O)c3ccc(F)cc3)CC2)CC1	8.8*	1	3	99	1	0
C=CCN(C(=O)c1csnn1)C(C(=O)NCc1ccc(F)cc1)c1sccc1C (stereo not drawn)	8.0*	0	-9	92	-3	-2
O=C1C(Cl)=C(NCCCO)C(=O)c2ccccc21	1	1	0	203	.	.
COc1ccc(C(=O)NCCN2C(=O)C3C4C=CC(C4)C3C2=O)cc1OC (stereo not drawn)	-1	.	.	.	.	.
COCCCNC(=O)C1CCN(S(=O)(=O)c2ccc3[nH]c(=O)oc3c2)CC1	-5	.	.	.	.	.
CC(=O)Nc1cccc(NC(=O)c2cc3ccccc3o2)c1	3	1	-1	98	.	.
Cc1cc(NC(=O)CN(C)CCOc2ccccc2)ccc1Br	8.4*	0	-1	102	0	2
